# Test results reported in PubChem BioAssay (NCI).
# Compounds without any hit were thinned out: in the full panel of roughly 79,000, 15% have a hit. A number with no mark means an inactive call. The source made the active and inactive calls. Rule as the data show it: active = growth inhibition above about 70%; inactive = the rest.
# Assays:
# [1] = NCI Yeast Anticancer Drug Screen. Data for the rad52 strain (AID 147);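 also: 0% = growth of vehicle-treated control cultures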; conditions: S. cerevisiae rad52 mutant growth inhibition, stronger effect = higher value
# Method in brief: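 Genetically altered yeast (DNA damage repair defect) treated with compound; inhibition calculated relative to vehicle.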
# [2] = NCI Yeast Anticancer Drug Screen. Data for the wt1 strain (AID 149);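 also: 0% = growth of vehicle-treated wt1 cultures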; conditions: S. cerevisiae wt1 strain (SPY 50644) growth inhibition, stronger effect = higher value
# Method in brief: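 Compounds are added to wt1 yeast cultures. Growth is then measured. Inhibition is expressed relative to vehicle-treated controls.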
# [3] = NCI Yeast Anticancer Drug Screen. Data for the rad50EPP+ strain (AID 151);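 also: 0% = growth of vehicle-treated control cultures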; conditions: S. cerevisiae rad50 mutant strain, stronger effect = higher value
# Method in brief: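 Strain rad50EPP+; compound exposure; % growth inhibition vs vehicle.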
# [4] = NCI Yeast Anticancer Drug Screen. Data for the mgt1 strain (AID 153); conditions: S. cerevisiae mgt1 mutant growth inhibition, stronger effect = higher value
# Method in brief: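 Read-out: yeast growth inhibition vs vehicle control. Strain mgt1, drawn from a panel altered in DNA damage repair or cell cycle control.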
# [5] = NCI Yeast Anticancer Drug Screen. Data for the rad50 strain (AID 155);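 also: 0% = growth of vehicle-only cultures of the same strain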; conditions: S. cerevisiae rad50 strain growth inhibition, stronger effect = higher value
# Method in brief: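 Inhibition values express reduced yeast growth in compound-treated cultures relative to vehicle-treated controls.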
# [6] = NCI Yeast Anticancer Drug Screen. Data for the mec2-1 strain (AID 157); conditions: S. cerevisiae mec2-1 strain, stronger effect = higher value
# Method in brief: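 Cells of the genetically defined mec2-1 yeast strain are incubated with test compound. Inhibition of growth is calculated against vehicle-treated controls.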
# [7] = NCI Yeast Anticancer Drug Screen. Data for the rad14 strain (AID 159);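 also: 0% = growth of vehicle-treated control cultures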; conditions: S. cerevisiae rad14 strain growth inhibition, stronger effect = higher value
# Method in brief: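 A mutant yeast strain defective in DNA damage repair is treated with compound; inhibition of its growth is scored against untreated, vehicle-exposed cultures.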
# [8] = NCI Yeast Anticancer Drug Screen. Data for the sgs1 mgt1 strain (AID 161);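 also: 0% = growth of cultures given vehicle only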; conditions: S. cerevisiae sgs1 mgt1 strain, stronger effect = higher value
# Method in brief: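 Genetically altered yeast, compound exposure, growth inhibition relative to vehicle.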
# [9] = NCI Yeast Anticancer Drug Screen. Data for the CLN2oe strain (AID 163);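 also: 0% = growth of vehicle-only control cultures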; conditions: S. cerevisiae CLN2oe strain, stronger effect = higher value
# Method in brief: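 Strain altered in cell-cycle control, incubated with compound; growth compared to solvent-treated controls.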
# [10] = NCI Yeast Anticancer Drug Screen. Data for the cln2 rad14 strain (AID 165);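 also: 0% = growth equal to vehicle treated cultures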; conditions: S. cerevisiae cln2 rad14 strain, stronger effect = higher value
# Method in brief: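 The screen exposed genetically defined yeast (cln2 rad14) to test compounds and scored growth inhibition relative to vehicle-treated controls.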
# [11] = NCI Yeast Anticancer Drug Screen. Data for the bub3 strain (AID 167); conditions: S. cerevisiae bub3 mutant strain, stronger effect = higher value
# Method in brief: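 Steps: expose the mutant yeast strain to compound; grow alongside vehicle-treated cultures; measure growth; express inhibition against the vehicle cultures.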
# [12] = NCI Yeast Anticancer Drug Screen. Data for the wt2 strain (AID 169);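 also: 0% = growth of vehicle-treated yeast cultures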; conditions: S. cerevisiae wt2 strain growth inhibition, stronger effect = higher value
# Method in brief: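 Steps: yeast strain treated with compound; growth recorded; inhibition calculated relative to cultures given vehicle alone.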
# [13] = NCI Yeast Anticancer Drug Screen. Data for the mlh1 strain (AID 171);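 also: 0% = growth of vehicle-treated control cultures of the same strain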; conditions: S. cerevisiae mlh1 strain growth inhibition, stronger effect = higher value
# Method in brief: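 Yeast screen: mutant strain plus compound, growth scored against vehicle control wells.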
# [14] = NCI Yeast Anticancer Drug Screen. Data for the sgs1 strain (AID 173);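 also: 0% = growth of vehicle-only control cultures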; conditions: S. cerevisiae sgs1 mutant, stronger effect = higher value
# Method in brief: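 Inhibition of yeast growth served as the measure. The mutant strain was treated with each compound, and growth was normalised to cultures receiving vehicle alone.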
# [15] = NCI Yeast Anticancer Drug Screen. Data for the mlh1 rad18 strain (AID 175); conditions: S. cerevisiae mlh1 rad18 strain growth inhibition, stronger effect = higher value
# Method in brief: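 Compound-treated yeast growth, normalised to vehicle controls. Strain bears defined DNA repair mutations.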
# [16] = NCI Yeast Anticancer Drug Screen. Data for the rad18 strain (AID 177); conditions: S. cerevisiae rad18 mutant growth inhibition, stronger effect = higher value
# Method in brief: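 Inhibition values reflect reduced yeast growth compared with vehicle-treated controls, using a strain engineered with a DNA damage repair defect.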
# [17] = at 5.0 µM (retest, dose inferred, filed as 0.5)
# [18] = at 50.0 µM (retest, dose inferred, filed as 5.0)
structure (smiles),measurement,setting,value
COc1ccc(C(=O)c2ccccc2C(=O)c2ccccc2OC)cc1,growth inhibition,[1]; at 1.2 µM,-1%
same,growth inhibition,[1]; at 3.7 µM,-2%
same,growth inhibition,[1]; at 11.0 µM,1%
same,growth inhibition,[1]; at 33.0 µM,6%
same,growth inhibition,[1]; at 100.0 µM,14%
same,growth inhibition,[2]; at 1.2 µM,-2%
same,growth inhibition,[2]; at 3.7 µM,1%
same,growth inhibition,[2]; at 11.0 µM,-6%
same,growth inhibition,[2]; at 33.0 µM,-7%
same,growth inhibition,[2]; at 100.0 µM,-4%
same,growth inhibition,[3]; at 1.2 µM,5%
same,growth inhibition,[3]; at 3.7 µM,9%
same,growth inhibition,[3]; at 11.0 µM,11%
same,growth inhibition,[3]; at 33.0 µM,15%
same,growth inhibition,[3]; at 100.0 µM,13%
same,growth inhibition,[4]; at 1.2 µM,-1%
same,growth inhibition,[4]; at 3.7 µM,-1%
same,growth inhibition,[4]; at 11.0 µM,-2%
same,growth inhibition,[4]; at 33.0 µM,-1%
same,growth inhibition,[4]; at 100.0 µM,7%
same,growth inhibition,[5]; at 1.2 µM,-1%
same,growth inhibition,[5]; at 3.7 µM,1%
same,growth inhibition,[5]; [17],7%
same,growth inhibition,[5]; at 11.0 µM,-1%
same,growth inhibition,[5]; at 33.0 µM,4%
same,growth inhibition,[5]; [18],46%
same,growth inhibition,[5]; at 50.0 µM,12.8%
same,growth inhibition,[5]; at 100.0 µM,10%
same,growth inhibition,[6]; at 1.2 µM,-2%
same,growth inhibition,[6]; at 3.7 µM,1%
same,growth inhibition,[6]; [17],-10%
same,growth inhibition,[6]; at 11.0 µM,1%
same,growth inhibition,[6]; at 33.0 µM,7%
same,growth inhibition,[6]; [18],16%
same,growth inhibition,[6]; at 50.0 µM,10.1%
same,growth inhibition,[6]; at 100.0 µM,11%
same,growth inhibition,[7]; at 1.2 µM,-3%
same,growth inhibition,[7]; at 3.7 µM,-5%
same,growth inhibition,[7]; at 11.0 µM,-5%
same,growth inhibition,[7]; at 33.0 µM,-1%
same,growth inhibition,[7]; at 100.0 µM,8%
same,growth inhibition,[8]; [17],17%
same,growth inhibition,[8]; [18],55%
same,growth inhibition,[8]; at 50.0 µM,15.4%
same,growth inhibition,[9]; at 1.2 µM,2%
same,growth inhibition,[9]; at 3.7 µM,-15%
same,growth inhibition,[9]; at 11.0 µM,0%
same,growth inhibition,[9]; at 33.0 µM,7%
same,growth inhibition,[9]; at 100.0 µM,24%
same,growth inhibition,[10]; [17],9%
same,growth inhibition,[10]; [18],35%
same,growth inhibition,[10]; at 50.0 µM,13.7%
same,growth inhibition,[11]; at 1.2 µM,-1%
same,growth inhibition,[11]; at 3.7 µM,3%
same,growth inhibition,[11]; [17],16%
same,growth inhibition,[11]; at 11.0 µM,7%
same,growth inhibition,[11]; at 33.0 µM,27%
same,growth inhibition,[11]; [18],79% (active)
same,growth inhibition,[11]; at 50.0 µM,39.5%
same,growth inhibition,[11]; at 100.0 µM,43%
same,growth inhibition,[12]; at 1.2 µM,-1%
same,growth inhibition,[12]; at 3.7 µM,-2%
same,growth inhibition,[12]; at 11.0 µM,-5%
same,growth inhibition,[12]; at 33.0 µM,-2%
same,growth inhibition,[12]; at 100.0 µM,1%
same,growth inhibition,[13]; at 1.2 µM,1%
same,growth inhibition,[13]; at 3.7 µM,-2%
same,growth inhibition,[13]; at 11.0 µM,-1%
same,growth inhibition,[13]; at 33.0 µM,4%
same,growth inhibition,[13]; at 100.0 µM,15%
same,growth inhibition,[14]; at 1.2 µM,-1%
same,growth inhibition,[14]; at 3.7 µM,-2%
same,growth inhibition,[14]; at 11.0 µM,0%
same,growth inhibition,[14]; at 33.0 µM,9%
same,growth inhibition,[14]; at 100.0 µM,15%
same,growth inhibition,[15]; [17],30%
same,growth inhibition,[15]; [18],68%
same,growth inhibition,[15]; at 50.0 µM,20.7%
same,growth inhibition,[16]; at 1.2 µM,-1%
same,growth inhibition,[16]; at 3.7 µM,-5%
same,growth inhibition,[16]; at 11.0 µM,-4%
same,growth inhibition,[16]; at 33.0 µM,3%
same,growth inhibition,[16]; at 100.0 µM,12%
CCCCCCCCCCCC1=NCCO1,growth inhibition,[1]; at 1.2 µM,3%
same,growth inhibition,[1]; at 3.7 µM,3%
same,growth inhibition,[1]; at 11.0 µM,-1%
same,growth inhibition,[1]; at 33.0 µM,18%
same,growth inhibition,[1]; at 100.0 µM,98% (active)
same,growth inhibition,[2]; at 1.2 µM,1%
same,growth inhibition,[2]; at 3.7 µM,-1%
same,growth inhibition,[2]; at 11.0 µM,2%
same,growth inhibition,[2]; at 33.0 µM,15%
same,growth inhibition,[2]; at 100.0 µM,98% (active)
same,growth inhibition,[3]; at 1.2 µM,4%
same,growth inhibition,[3]; at 3.7 µM,5%
same,growth inhibition,[3]; at 11.0 µM,16%
same,growth inhibition,[3]; at 33.0 µM,27%
same,growth inhibition,[3]; at 100.0 µM,53%
same,growth inhibition,[4]; at 1.2 µM,-5%
same,growth inhibition,[4]; at 3.7 µM,3%
same,growth inhibition,[4]; at 11.0 µM,0%
same,growth inhibition,[4]; at 33.0 µM,27%
same,growth inhibition,[4]; at 100.0 µM,99% (active)
same,growth inhibition,[5]; at 1.2 µM,9%
same,growth inhibition,[5]; at 3.7 µM,18%
same,growth inhibition,[5]; [17],-11%
same,growth inhibition,[5]; at 11.0 µM,14%
same,growth inhibition,[5]; at 33.0 µM,29%
same,growth inhibition,[5]; [18],8%
same,growth inhibition,[5]; at 50.0 µM,25.1%
same,growth inhibition,[5]; at 100.0 µM,99% (active)
same,growth inhibition,[6]; at 1.2 µM,-6%
same,growth inhibition,[6]; at 3.7 µM,-4%
same,growth inhibition,[6]; [17],-12%
same,growth inhibition,[6]; at 11.0 µM,-13%
same,growth inhibition,[6]; at 33.0 µM,18%
same,growth inhibition,[6]; [18],-21%
same,growth inhibition,[6]; at 50.0 µM,46.3%
same,growth inhibition,[6]; at 100.0 µM,99% (active)
same,growth inhibition,[7]; at 1.2 µM,3%
same,growth inhibition,[7]; at 3.7 µM,9%
same,growth inhibition,[7]; at 11.0 µM,15%
same,growth inhibition,[7]; at 33.0 µM,50%
same,growth inhibition,[7]; at 100.0 µM,99% (active)
same,growth inhibition,[8]; [17],-12%
same,growth inhibition,[8]; [18],47%
same,growth inhibition,[8]; at 50.0 µM,87.6% (active)
same,growth inhibition,[9]; at 1.2 µM,-3%
same,growth inhibition,[9]; at 3.7 µM,-1%
same,growth inhibition,[9]; at 11.0 µM,4%
same,growth inhibition,[9]; at 33.0 µM,19%
same,growth inhibition,[9]; at 100.0 µM,99% (active)
same,growth inhibition,[10]; [17],-18%
same,growth inhibition,[10]; [18],36%
same,growth inhibition,[10]; at 50.0 µM,21%
same,growth inhibition,[11]; at 1.2 µM,-19%
same,growth inhibition,[11]; at 3.7 µM,-27%
same,growth inhibition,[11]; [17],-34%
same,growth inhibition,[11]; at 11.0 µM,-1%
same,growth inhibition,[11]; at 33.0 µM,8%
same,growth inhibition,[11]; [18],31%
same,growth inhibition,[11]; at 50.0 µM,24.5%
same,growth inhibition,[11]; at 100.0 µM,98% (active)
same,growth inhibition,[12]; at 1.2 µM,-1%
same,growth inhibition,[12]; at 3.7 µM,0%
same,growth inhibition,[12]; at 11.0 µM,2%
same,growth inhibition,[12]; at 33.0 µM,61%
same,growth inhibition,[12]; at 100.0 µM,99% (active)
same,growth inhibition,[13]; at 1.2 µM,-5%
same,growth inhibition,[13]; at 3.7 µM,-3%
same,growth inhibition,[13]; at 11.0 µM,-10%
same,growth inhibition,[13]; at 33.0 µM,16%
same,growth inhibition,[13]; at 100.0 µM,99% (active)
same,growth inhibition,[14]; at 1.2 µM,1%
same,growth inhibition,[14]; at 3.7 µM,-1%
same,growth inhibition,[14]; at 11.0 µM,6%
same,growth inhibition,[14]; at 33.0 µM,63%
same,growth inhibition,[14]; at 100.0 µM,99% (active)
same,growth inhibition,[15]; [17],-16%
same,growth inhibition,[15]; [18],71% (active)
same,growth inhibition,[15]; at 50.0 µM,41%
same,growth inhibition,[16]; at 1.2 µM,4%
same,growth inhibition,[16]; at 3.7 µM,8%
same,growth inhibition,[16]; at 11.0 µM,5%
same,growth inhibition,[16]; at 33.0 µM,10%
same,growth inhibition,[16]; at 100.0 µM,98% (active)
